In all, about 220,000 compounds went through this assay and about 2,000 (0.91%) were called active. Another 2% or so got no clear call; they are omitted. No stated cut-off is given here; in the data, inconclusive means inhibition above about 80% without an active follow-up result; inactive means below that; test concentration not stated here. Only a sample is shown. Potency and affinity values are given separately.
test: M. tuberculosis H37Rv growth inhibitors, H37Rv strain (AID 1626); settings: stronger effect = higher value, concentration not given here;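 further: bacteria incubated seven days before Alamar blue readout; 0% = bacteria only wells and 100% = bacteria with antibiotic wells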

Compound	inhibition
Cc1c(C(=O)N2CCCCC2)sc(NC(=O)C2CC2)c1C#N	-1.68% (inactive)
Cc1c(C(=O)N2CCCCC2)sc(NC(=O)C(C)C)c1C#N	-2.5% (inactive)
CCCC1=NN(C(=O)Cc2ccc(OC)c(OC)c2)C(O)(C(F)(F)F)C1 (stereo not drawn)	7.79% (inactive)
COc1ccc(-c2oc3ccccc3c(=O)c2OC(C)=O)cc1	67.5% (inactive)
O=C(O)COc1c(-c2ccco2)oc2ccccc2c1=O	-8.35% (inactive)
CCC(C)NS(=O)(=O)c1ccc(NC(C)=O)cc1 (stereo not drawn)	-1.33% (inactive)
CC(C)OCC(O)CS(=O)Cc1ccccc1 (stereo not drawn)	-8.07% (inactive)
CCC(=O)Nc1ccc2nc(C)n(CC(=O)Nc3ccccc3)c(=O)c2c1	-7.72% (inactive)
N=c1c2c(ncn1Cc1ccco1)Oc1ccc3ccccc3c1C2c1ccccc1 (stereo not drawn)	20.9% (inactive)
COc1ccc(C2c3ccc4ccccc4c3Oc3ncn(Cc4ccco4)c(=N)c32)cc1OC (stereo not drawn)	8.86% (inactive)
Cc1cnc(C(=O)OCC(=O)Nc2ccc(Oc3ccccc3)cc2)cn1	38% (inactive)
Cc1ccc2c(c1)c1ncnc(N3CCN(c4ccccc4)CC3)c1n2C	0.76% (inactive)
Cc1ccc2c(c1)c1ncnc(N3CCC4(CC3)OCCO4)c1n2C	-2.11% (inactive)
Fc1ccc2[nH]c3c(N4CCc5ccccc5C4)ncnc3c2c1	4.31% (inactive)
Brc1ccc2[nH]c3c(N4CCc5ccccc5C4)ncnc3c2c1	5.42% (inactive)
CCN(CC(=O)NCc1cccs1)C(=O)c1ccc(S(=O)(=O)N(C)C)cc1	2.21% (inactive)
COc1cccc(NC(=O)CN2CCN(S(=O)(=O)c3ccc(F)cc3)CC2)c1	-7.83% (inactive)
O=C1/C(=C\c2ccc(Cl)c(Cl)c2)N2CCC1CC2	15.2% (inactive)
Cc1ccc(NC(=O)C(=O)NCCOc2ccc(Cl)cc2)c(C)c1	7.98% (inactive)
COc1ccc(NCC(=O)Nc2ccc(Br)cc2F)c(OC)c1	75.1% (inactive)
COc1ccc(Cl)cc1NC(=O)CNc1ccc(F)cc1C	6.38% (inactive)
Cc1ccc(NC(=O)CCC(=O)NNC(=O)COc2ccccc2)c(C)c1	2.24% (inactive)
CCOC(=O)Nc1ccc(C)cc1C	0.47% (inactive)
CCOc1ccc(OCCC(=O)Nc2ccc(F)cc2C)cc1	-6.9% (inactive)
CCOc1ccc(NC(=O)CNc2ccc(C)cc2Cl)cc1	-1.87% (inactive)

Compound	inhibition
Cc1ccc(NC(=O)CNc2ccc(OC(C)C)cc2)c(C)c1	46.8% (inactive)
C[C@@H]1CC[C@]2(O[C@@H](CCO)C[C@@H](O)[C@@H]2O)O1	-6.09% (inactive)
Cc1nc2sc(C(c3cccc(F)c3)N3CCC(C)CC3)c(O)n2n1 (stereo not drawn)	-7.23% (inactive)
O=S(=O)(c1ccc(Cl)c(S(=O)(=O)N2CCCC2)c1)N1CCCC1	-11.7% (inactive)
CC(=O)c1ccc(N2CCN(C(=O)C3(S(=O)(=O)c4ccc(Cl)cc4)CC3)CC2)cc1	1.33% (inactive)
Cc1cc(N2CCN(C)CC2)nc2ccc(NC(=S)N3CCCCC3)cc12	30.4% (inactive)
CN(C(=O)COc1ccc(S(=O)(=O)N2CCOCC2)cc1[N+](=O)[O-])C1CCS(=O)(=O)C1 (stereo not drawn)	-7.08% (inactive)
COc1ccc(NC(=O)c2cccnc2N2CCOCC2)cc1	4.7% (inactive)
COc1ccccc1NC(=S)N(CCCN1CCOCC1)Cc1cccs1	-3.58% (inactive)
CCc1cccc2c(C(=O)COC(=O)c3ccc(O)cc3)c[nH]c12	2.75% (inactive)
CCc1cccc2c(C(=O)COC(=O)c3ccccc3)c[nH]c12	7.6% (inactive)
O=C(COC(=O)c1ccc([N+](=O)[O-])s1)NCc1ccccc1	17.7% (inactive)
Cc1[nH]c2ccccc2c1C(=O)COC(=O)c1ccc([N+](=O)[O-])s1	99.3% (inactive)
CCN(C(=O)CCCC(=O)N(CC)c1ccccc1)c1ccccc1	-1.06% (inactive)
Cc1cc(C)nc(SCC(=O)Nc2ccc(S(=O)(=O)Nc3onc(C)c3C)cc2)n1	-9.62% (inactive)
CC(C)(C)CN1CCNC(=O)C1CC(=O)N1CCN(c2ccccc2)CC1 (stereo not drawn)	-2.51% (inactive)
O=C(NCc1cccc(C(F)(F)F)c1)c1cc(Cl)ccc1Cl	15% (inactive)
CC1=Nc2ccccc2/C1=C\c1nc(-c2ccccc2)oc1O	3.61% (inactive)
CC1=Nc2ccccc2/C1=C\c1nc(-c2ccc(F)cc2)oc1O	54.8% (inactive)
CC(C)(C)CC(C)(C)NC(=O)CSCC(=O)Nc1ccc2ccccc2c1	-8.35% (inactive)
CC(C)c1ccc(CNC(=O)CCc2ccccc2)cc1	6.15% (inactive)
O=C(O)CSCC(=O)NCc1ccccc1	-2.1% (inactive)
O=C(CSCc1ccc(C(=O)O)cc1)Nc1ccc2ccccc2c1	35.7% (inactive)
CCN(CC)C(=N)/C(C#N)=N/Nc1ccccc1	-13.5% (inactive)
Cn1cccc1C(=O)NC(=O)COC(=O)CNC(=O)c1ccc(Cl)cc1Cl	-13% (inactive)

Compound	inhibition
O=C(Cn1nc(C(F)(F)F)c2c1CCCC2)Nc1ccc2c(c1)OCO2	-0.66% (inactive)
CCOc1ccc(C2=NNC(c3cccnc3)=Nc3ccc(OC)cc32)cc1	1.63% (inactive)
N#CCCn1c(C(C#N)(CCC#N)CCC#N)nc2ccccc21	-2.99% (inactive)
COc1ccc(S(=O)(=O)N=C2C=C(C)C(=O)C(C)=C2)cc1	-5.5% (inactive)
COc1ccc(C(=O)ON=C2C=C(C)C(=O)C(C)=C2)cc1	-2.82% (inactive)
COc1cc(C(C(=O)NC(C)(C)C)N(Cc2ccc3c(c2)OCO3)C(=O)c2cnccn2)cc(OC)c1OC (stereo not drawn)	-6.38% (inactive)
CCOC(=O)C[C@H]1c2ccccc2S(=O)(=O)N1c1cccc(OC)c1	-8.13% (inactive)
CC(=O)Nc1sc2c(c1CN1CCCC1)CCCC2	-3.09% (inactive)
CC(=O)Nc1sc2c(c1CN1CCN(C)CC1)CCCC2	-1.53% (inactive)
COc1cccc(C(=O)Nc2ccc(NC(C)=O)cc2)c1	-16.8% (inactive)
CC1CCCN(C(=O)Cn2cnc3c2c(=O)n(C)c(=O)n3C)C1 (stereo not drawn)	10.5% (inactive)
O=C(OCC(=O)N1CCCc2ccccc21)c1ccc(Cl)nc1	60.1% (inactive)
CC1Cc2ccccc2N1C(=O)COC(=O)c1cccnc1Cl (stereo not drawn)	3.35% (inactive)
Cc1cc(C(=O)OCC(=O)N2c3ccccc3CC2C)c(C)o1 (stereo not drawn)	7.82% (inactive)
O=C(OCC(=O)N1CCc2ccccc21)c1cccnc1	-5.16% (inactive)
CC1Cc2ccccc2N1C(=O)COC(=O)CNC(=O)c1ccc(Br)o1 (stereo not drawn)	-10.5% (inactive)
CC1Cc2ccccc2N1C(=O)COC(=O)c1ccc(O)cc1 (stereo not drawn)	2.09% (inactive)
NC(=O)CC[C@@H]1NC(=O)[C@@H]2CCCN2C(=O)c2cc([N+](=O)[O-])cc(I)c2NCCCC[C@@H](C(=O)NC(CC(=O)O)C(N)=O)NC1=O (stereo partly drawn)	0.47% (inactive)
Cc1ccc(NC(=O)CSc2nnc(-c3n[nH]c4ccccc34)n2-c2ccccc2)c(C)c1	14.9% (inactive)
COc1ccc(Cl)cc1Nc1nc(C)cc(C)c1C(N)=O	-2.67% (inactive)
Cc1cc2c(sc3ccccc32)c(C)n1	5.03% (inactive)
CN1C(=O)C(=Cc2ccc(N3CCOCC3)o2)C(=O)N(C)C1=O	5.8% (inactive)
O=Cc1ccc(N2CCCC2)o1	46.4% (inactive)
O=C(Nc1cccc2ncccc12)C12CC3CC(CC(C3)C1)C2	-10% (inactive)
Cc1ccccc1OCc1nnc(SCC(=O)NCc2ccccc2)n1C	2.63% (inactive)

Compound	inhibition
Cc1ccccc1C(=O)NC1CCN(CC(=O)NCc2cccs2)CC1	2.61% (inactive)
COc1ccc(/C=C/C(=O)c2sc(-c3ccccc3)nc2C)cc1	6.03% (inactive)
Cc1ccc(N/C=C/C(=O)c2sc(-c3ccccc3)nc2C)cc1	3.94% (inactive)
COc1cc(S(=O)(=O)N2CCCCC2)ccc1NC(=O)Cc1ccccc1	-1.81% (inactive)
Cc1ccc(CNC(=O)COC(=O)c2cnc(C)cn2)cc1	0.26% (inactive)
COC1=C(Nc2ccc(OC)cc2)C(=O)c2ccccc2C1=O	8.34% (inactive)
COC1=C(Nc2ccccc2)C(=O)c2ccccc2C1=O	13.5% (inactive)
COc1cccc(-c2nc(-c3ccc(C(=O)O)cc3)no2)c1	-12.7% (inactive)
O=[N+]([O-])c1cc(CN2CCCC2)c2cccnc2c1O	-5.59% (inactive)
O=[N+]([O-])c1cc(CN2CCN(c3ccccc3)CC2)c(O)c2ncccc12	77.9% (inactive)
COc1ccc(NC(=O)C2C3CCC(C3)C2C(=O)O)cc1OC (stereo not drawn)	6.44% (inactive)
COCCC(=O)Nc1ccc2c(c1)CN(C(=O)CCSC)CC2	3.42% (inactive)
CCn1c(CNc2ccccc2Cl)nnc1SCCN1CCCCC1	-2.66% (inactive)
CCn1c(CNc2ccc(OC)cc2)nnc1SCC(=O)Nc1ccc(F)cc1	-10.9% (inactive)
CCn1c(CNc2ccccc2Cl)nnc1SCC(=O)NCc1ccccc1	-4.41% (inactive)
CCn1c(CNc2ccc(F)cc2)nnc1SCC(=O)Nc1ccc(OC)cc1	2.51% (inactive)
Cc1ccc(NC(=O)CSc2nnc(Cc3ccccc3)o2)cc1	22.6% (inactive)
O=C(CSc1nnc(Cc2ccccc2)o1)Nc1ccccc1	-4.88% (inactive)
COCCN(C(=O)c1ccco1)C(C(=O)NC1CCCC1)c1cccs1 (stereo not drawn)	0.07% (inactive)
CC(OC(=O)c1snc(C(=O)NC2CCCCC2)c1N)C(=O)NC1CCCCC1 (stereo not drawn)	2.49% (inactive)
CCOC(=O)c1snc(C(=O)NC2CCCCC2)c1N	5.5% (inactive)
CCOC(=O)c1sc(C)c(C(=O)NC2CCCCC2)c1N	4.33% (inactive)
CC(OC(=O)c1snc(C(=O)NC2CCCCC2)c1N)C(=O)NC(C)(C)C (stereo not drawn)	39% (inactive)

Source: PubChem BioAssay AID1626 (SRMLSC, 2009)
